Source: PubChem BioAssay (National Center for Advancing Translational Sciences (NCATS))
HP1b binding inh – HTS for Inhibitors of HP1-beta Chromodomain Interactions with Methylated Histone Tails. Chromobox protein homolog 1 (Homo sapiens), P83916. AlphaScreen HP1-beta / biotin-H3K9me3 peptide binding. Potency, µM (titrated, usually from 114 µM), for the others: at the top dose activity change, negative = inhibition, usual class: inhibitors. actives 0.56% (n = 390,000); also: nearly all actives have a fitted effect of over 70% in size
Target sequence (P83916 whole entry, looked up): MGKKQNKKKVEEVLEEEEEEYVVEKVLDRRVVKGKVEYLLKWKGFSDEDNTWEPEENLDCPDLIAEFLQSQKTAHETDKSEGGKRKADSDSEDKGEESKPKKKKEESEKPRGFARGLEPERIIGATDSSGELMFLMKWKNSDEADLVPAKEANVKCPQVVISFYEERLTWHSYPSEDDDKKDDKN
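HP1-beta protein (50 nM final) preincubated 30 min at room temperature with biotinylated H3(1-18)K9me3 peptide (50 nM) in PBS pH 7.4, 0.01% Tween-20, then compound added for 30 min. AlphaScreen streptavidin donor/nickel chelate acceptor beads (10 ug/mL final), 30 min dark, luminescence read.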
BAZ2B inh – qHTS Assay for Inhibitors of BAZ2B; AlphaScreen BAZ2B-H3K14Ac peptide displacement; Potency, µM (titrated, usually from 114 µM), for inactives: at the highest dose activity change, negative = inhibition, actives largely listed as inhibitors; AID 504333, 2011; Bromodomain adjacent to zinc finger domain protein 2B (Homo sapiens), Q9UIF8; actives 4.4% (n = 360,000); also: % is scaled to controls: 0 for no effect and ±100 for the full control effect; nearly all actives have a fitted effect of over 60% in size
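AlphaScreen displacement: compounds (up to 110uM) incubated 30 min at room temperature with a preformed 50 nM BAZ2B/50 nM biotinylated H3K14Ac peptide complex in PBS pH 7.4 with Tween-20. Donor and acceptor beads at 10 ug/mL final added, 20 min light-protected before reading.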
G9a block – qHTS Assay for Inhibitors of Histone Lysine Methyltransferase G9a | Histone-lysine N-methyltransferase EHMT2 (Homo sapiens), Q96KQ7 | G9a H3K9 monomethylation, AlphaScreen, 2 h | Potency, µM (highest dose often 102 µM), inactives show at the top dose activity, negative = inhibition, hits mostly inhibitors | actives 8.8% (n = 350,000) | AID 504332, 2011; also: % is scaled to controls: 0 for no effect and ±100 for the full control effect; nearly all actives have a fitted effect of over 75% in size
Target sequence (Q96KQ7 913-1193 limits assumed): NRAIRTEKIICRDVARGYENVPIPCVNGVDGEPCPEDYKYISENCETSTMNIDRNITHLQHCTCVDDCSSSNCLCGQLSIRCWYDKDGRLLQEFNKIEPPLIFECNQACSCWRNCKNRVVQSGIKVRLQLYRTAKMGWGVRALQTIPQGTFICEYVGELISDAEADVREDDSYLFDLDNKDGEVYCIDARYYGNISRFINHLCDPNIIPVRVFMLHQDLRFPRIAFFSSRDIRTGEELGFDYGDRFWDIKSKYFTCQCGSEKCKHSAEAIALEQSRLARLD
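Chemiluminescent proximity detection of H3K9 monomethylation, read after 10 min bead incubation in the dark. Reaction: 20 nM G9a, 500 nM biotin-H3K9 peptide, 20 uM SAM cofactor, 2 h, room temperature, following 15 min enzyme-compound preincubation.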
JMJD2A Tudor – qHTS Assay for Inhibitors of JMJD2A-Tudor Domain | Lysine-specific demethylase 4A (Homo sapiens), O75164 | AlphaScreen JMJD2A-Tudor / H3K4me3 peptide binding | Potency, µM (highest dose often 114 µM), for inactives: at the highest dose activity change, negative = inhibition, usual class: inhibitors | actives 4.4% (n = 390,000); also: % is scaled to controls: 0 for no effect and ±100 for the full control effect; nearly all actives have a fitted effect of over 50% in size
Sfp inh – qHTS Assay for Inhibitors of Bacillus subtilis Sfp phosphopantetheinyl transferase (PPTase) | 4'-phosphopantetheinyl transferase ffp (Bacillus subtilis), Q9F4F7 | Biochemical Sfp PPTase activity, qHTS | Potency, µM, without a hit: largest response in the series, negative = inhibition, hits mostly inhibitors | actives 3.5% (n = 310,000) | AID 1490, 2009;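 also: the enzyme is Sfp with the accession as filed and its product quenches rhodamine fluorescence; 0% = enzyme reaction without inhibitor and -100% = no enzyme wells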
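Step 1, compound plus 15 nM Sfp-PPTase, 15 min, room temperature. Step 2, add rhodamine-CoA (5 uM) and BHQ-2-YbbR (12.5 uM). Step 3, read 525/598 nm fluorescence at 0 and 30 min.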
Numbers without * were called inactive; ? = inconclusive; . = no result shown; [ ] = remark or other dose. The list is not random: actives were taken first. Their share in the collection is about 12%. Calls follow the shape of the dose curve; as a rule, active = well fitted curve in the direction sought with a large enough effect; inconclusive = small, poorly fitted or top-dose-only effect, or another doubt; inactive = no such curve, though single readings can be large; an effect the other way counts as inactive or inconclusive. Potency is read from the fitted curve at half-maximal effect.

SMILES	HP1b binding inh	BAZ2B inh	G9a block	JMJD2A Tudor	Sfp inh
Cc1ccc(C(=O)/C=C/C(=O)O)cc1	10.3%	11.2%	10µM*	-13.8%	12.6µM*
O=C(CCNS(=O)(=O)c1cccs1)N1CCCCCC1	21.8%	7.4%	-0.3%[12.7 µM]	-4.5%	15.7%
O=C(NNC(=O)c1ccc(S(=O)(=O)N2CCCC2)cc1)c1ccc(Br)cc1	25.2%	6.7%	-31.4%	-3.4%	.
CCCN(C(=O)CCOc1ccc(C(C)(C)C)cc1)c1c(N)n(Cc2ccccc2)c(=O)[nH]c1=O	9.9%	1.8%	?	-2.8%	.
CCCN(CC1CC1)C(=O)CSc1nnc(-c2ccco2)n1N	.	2.6%	-27.2%	.	-14.6%
Cn1c(CC(=O)NN)c(Sc2ccccc2)c2ccccc21	52.3%	-1.1%	18.9%	0.0%	-2.4%
O=C1CCCCC/C1=N/Nc1ccc(OCc2ccccc2)cc1	14.4%	?	31.6µM*	?	-8.7%
OCCNCCCCOc1ccc(OCc2ccccc2)cc1	-0.5%	-9.4%	18.3%[59 µM]	-33.8%	7.0%
O=C(Nc1ccc(Cl)cc1)[C@@H]1[C@@H]2C(=O)N(c3ccc(Cl)cc3Cl)C(=O)[C@@H]2[C@H]2C=CC=NN21	.	?	?	.	-10.3%
Fc1ccccc1OCCn1c(=S)[nH]c2ccccc21	32.7%	-36.7%	7.08µM*	?	-12.6%
COc1ccc(C(=O)NC2CCSc3ccccc32)cc1F (centres undefined)	12.8%	2.4%	-4.8%	-4.3%	20.2%
COC(=O)c1[nH]c(C)c(/C(O)=C2\C(=O)C(=O)N(CCN3CCOCC3)C2c2cccs2)c1C (centres undefined)	11.7%	-4.9%	44.7µM*	-24.6%	-0.8%
COc1cccc(CNc2ccc(F)c(Cl)c2)c1	44.1%	?	50.1µM*	25.8%	3.6%
CCC(=O)N(CCC(c1ccco1)C(C)C)Cc1ccccc1 (centres undefined)	0.0%	4.2%	.	79.4µM*	44.7µM*
Cc1ccc(CCNC(=O)c2nnn(-c3cccc(C)c3)c2N)cc1	18.5%	-3.0%	17.9%[59 µM]	-29.7%	-0.8%
Cc1ccc(/C=N/n2c(-c3ccccn3)n[nH]c2=S)o1	?	5.01µM*	3.16µM*	5.62µM*	28.2µM*
C/C(=N\NC(=O)c1cc(C2CC2)nc2ccccc12)c1ccc(O)cc1O	16.7%	3.55µM*	-4.3%	-22.7%	8.5%
Clc1ccc(CN2CCCCCC2)cc1	?	?	12.6µM*	1.78µM*	1.5%
Cc1ccc(N2CSC3=C(C#N)C(c4cccs4)CC(=O)N3C2)cc1 (centres undefined)	?	?	1.41µM*	31.6µM*	1.41µM*
CCOC(=O)c1c(CSC(=N)N)n(-c2ccccc2)c2cc(Br)c(OC(C)=O)cc12	-14.7%	?	50.1µM*	?	?
CC(C)C(NC(=O)c1ccco1)C(=O)NC1CCCCCC1 (centres undefined)	37.5%	-1.7%	79.4µM*	-10.3%	0.6%
COc1cc(/C=C2\SC(=S)N(Nc3ccccc3)C2=O)ccc1O	50.1µM*	39.8µM*	?	44.7µM*	?
COc1cccc(OCc2nc3ncc(Br)cc3[nH]2)c1	9.4%	-1.8%	11.2%[12.7 µM]	-28.2%	0.2%
O=C(Nc1ccc2c(c1)OCO2)c1ccc(CO)cc1	29.8%	15.3%	5.6%[12.7 µM]	-15.2%	.
COc1ncnc2c1sc1nc(-c3ccccc3)c3c(c12)CCCC3	54.3%	13.9%	27.6%[59 µM]	20.8%	?
CC(C)(C)NC(=O)C1CCN(C(=O)c2ccc(-c3ccccc3)cc2)CC1	16.4%	?	-27.4%[12.7 µM]	-17.5%	-4.7%
COc1ccc(Cl)cc1S(=O)(=O)N1CCC(C(=O)NCCC2=CCCCC2)CC1	34.2%	-0.5%	-0.4%	-5.5%	5.2%
CC(C)(C)C(=O)CNCC(=O)C(C)(C)C	47.6%	-5.5%	39.8µM*	2.0%	-10.4%
O=C(Nc1nc(COc2ccccc2)cs1)C12CC3CC(CC(C3)C1)C2	108.0%	-2.6%	44.7µM*	14.8%	28.5%
CCSc1nnc(N2C(=O)C(O)=C(C(=O)c3ccco3)C2c2cccc(OC)c2)s1 (centres undefined)	23.9%	?	35.5µM*	89.1µM*	?
